Measurements reported in PubChem BioAssay (NCATS).
Inconclusive results are not listed. Entries that show only a call come without a potency. The source made the active and inactive calls. Calls follow the shape of the dose curve; as a rule, active = well fitted inhibition curve with a large enough effect; inconclusive = small, poorly fitted or top-dose-only effect; inactive = flat fitted curve, though single readings scatter.

target: Aldehyde dehydrogenase, mitochondrial (Homo sapiens) (UniProt P05091); assay: qHTS for Inhibitors of the Aldehyde Dehydrogenase Family (ALDH2) Primary screen (AID 2061308); settings: ALDH2 enzyme inhibition qHTS, 1536-well; series mostly up to 56 µM; also: nearly all actives have a fitted effect of over 55% in size

SMILES	Potency
C=C(C)[C@@H]1CC[C@]2(CO)CC[C@]3(C)[C@H](CC[C@@H]4[C@@]5(C)CC[C@H](O)C(C)(C)[C@@H]5CC[C@]43C)[C@@H]12	inactive
COc1cc(C)c(C(=O)Oc2cc(C)c(C(=O)Oc3cc(C)c(C(=O)NC(C)C(=O)O)c(O)c3)c(O[C@@H]3O[C@H](CO)[C@@H](O)[C@H](O)[C@H]3OC(C)=O)c2)c(OC)c1 (stereo partly specified)	inactive
CC(C)C(=O)O[C@@H]1[C@@H](O)[C@@H](O[C@H]2O[C@H](CO)[C@@H](O)[C@H](O)[C@H]2O)O[C@H](CO)[C@H]1O	inactive
C=C1C(=O)OC2C=C(C)CC/C=C(\CO)CC(O)C12 (stereo unspecified)	inactive
CC(C)=CCC/C(C)=C/CO[C@@H]1O[C@H](CO)[C@@H](O)[C@H](O)[C@H]1O	inactive
CC1(C)OC[C@H](NC(=O)Nc2ccc(Br)cc2Br)[C@H](c2ccccc2)O1	inactive
CC1(C)CC[C@]2(C(=O)O[C@@H]3O[C@H](CO)[C@@H](O)[C@H](O)[C@H]3O)CC[C@]3(C)C(=CCC4[C@@]5(C)C[C@H](O)[C@H](O[C@@H]6OC[C@@H](O)[C@H](O)[C@H]6O)[C@@](C)(CO)C5CC[C@]43C)C2C1 (stereo partly specified)	inactive
Cc1cc2c(cc1N1C(=O)c3cccc4c(CCCO)ccc(c34)C1=O)n(C)c(=O)n2C	inactive
C[C@H]1CC[C@@H]2N(C1)C[C@@H]1[C@H]([C@@H](O)[C@H](O)[C@]3(O)[C@H]1C[C@@]14OC5(O)[C@@H](C[C@@H](O)[C@@H]31)[C@]4(C)CC[C@@H]5O)[C@]2(C)O	inactive
O=C1COC2(CCN(S(=O)(=O)c3ccc(-c4ccc5cccnc5c4)cc3)CC2)CN1C1CC1	inactive
C=C1CC2C(C)(CCC(=O)O)C(C(C)(C)O)CCC2(C)C2(C(=O)OC)C(=O)C(C)(O)C(=O)C12C (stereo unspecified)	inactive
C[C@@H]1O[C@@H](O[C@@H]2[C@@H](O)[C@@H](O)[C@H](O[C@@H]3[C@@H](O)[C@@H](O[C@]4(CO)O[C@H](CO)[C@@H](O)[C@@H]4OC(=O)/C=C/c4ccc(O)cc4)O[C@H](CO)[C@H]3OC(=O)/C=C/c3ccc(O)cc3)O[C@H]2C)[C@H](O)[C@H](O)[C@H]1O	inactive
CC1C(=O)CC2C3C(O)CC(C(=O)O)C12CC3(C)C (stereo unspecified)	inactive
CC(CO)C1CCC2(C)CC3C(CO)CC(O)C3C(C)(O)C/C=C/12 (stereo unspecified)	inactive
CC1=C2C[C@@]3(C)[C@@H](CCC[C@@H]3C)C[C@@]2(O)OC1=O	inactive
CC(C)CC(=O)OC1OC=C(CO[C@@H]2O[C@H](CO)[C@@H](O)[C@H](O)[C@H]2O)C2CC(O)C(O)(CO)C12 (stereo partly specified)	inactive
CC(C)Oc1ccc(-c2nc(-c3cccc4c3CCC4NCCC(=O)O)no2)cc1C#N (stereo unspecified)	inactive
CC(C)CNC(=O)/C=C/CCCCc1ccc2c(c1)OCO2	inactive
c1ccc(N2CCN(CCc3nn[nH]n3)CC2)cc1	inactive
C[C@@H]1O[C@@H](O[C@H]2[C@H](O)[C@@H](O[C@@H]3O[C@H](CO)[C@H](O)[C@H](O)[C@H]3O)[C@H](O[C@H]3CC[C@@]4(C)C(CC[C@]5(C)C4CC=C4[C@@H]6CC(C)(C)CC[C@]6(C(=O)O[C@@H]6O[C@H](CO)[C@@H](O)[C@H](O)[C@H]6O)CC[C@]45C)C3(C)C)O[C@@H]2C(=O)O)[C@H](O)[C@H](O)[C@H]1O (stereo partly specified)	inactive
COCCCNC(=O)c1ccc(Cn2c(=O)c3ccccc3n(Cc3ccc(C(C)C)cc3)c2=O)cc1	inactive
C[C@@H]1O[C@@H](O[C@@H]2CO[C@@H](O[C@H]3CC[C@@]4(C)C(CC[C@]5(C)C4CC=C4[C@@H]6CC(C)(C)CC[C@]6(C(=O)O[C@@H]6O[C@H](CO)[C@@H](O)[C@H](O)[C@H]6O)CC[C@]45C)[C@]3(C)CO)[C@H](O)[C@H]2O[C@@H]2O[C@H](CO)[C@@H](O)[C@H](O)[C@H]2O)[C@H](O)[C@H](O)[C@H]1O (stereo partly specified)	inactive
CC(C)C(C(=O)N(C)C(C)C(N)=O)N(C)C(=O)C1CCCN1C(=O)/C=C/C=C/C(O)C(C)O (stereo unspecified)	inactive
OC[C@H]1O[C@@H](OCc2ccccc2)[C@H](O[C@@H]2OC[C@@H](O)[C@H](O)[C@H]2O)[C@@H](O)[C@@H]1O	inactive
COc1cc(-c2cc(-c3cccc(O)c3)cnc2N)cc(OC)c1OC	inactive
C=C(C)[C@@H]1CC[C@]2(C(=O)O)CC[C@]3(C)C(CCC4[C@]5(C)C(CC[C@]43C)C(C)(C)[C@@H](O)[C@@H]5C(=O)O)C12 (stereo partly specified)	inactive
